Growth data for 37 compounds are collected here from PubChem BioAssay (NCI).

SMILES strings stand for the structures. The panel holds about 83,000 compounds, 20% with a hit somewhere; the sample as a whole holds those more often.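 Activity criterion: percent growth below 10, measured after cells in 96-well plates were exposed to a single compound concentration for 48 hours.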 The source made the active and inactive calls.

This experiment concerns LOX IMVI melanoma. The experiment in a line: NCI-60 one-dose screen, 48 h (100 = growth as untreated, 0 = no growth, -100 = all killed). Conditions: 10 µM unless noted.
On to `COC(=O)c1ccc2c(c1)nc(-c1ccc(O)c(OC)c1)n2-c1cc(C(C)(C)C)[nH]n1`, for which the growth was 96.8% (inactive).
Turning to `Cc1nc(N)[nH]c(=O)c1C`, the growth was 102% (inactive).
In the case of `O=C1/C(=C/c2ccc([N+](=O)[O-])o2)Oc2ccc(Cl)cc21`, the growth was -61.8% (active).
With `O=[N+]([O-])c1ccc2c(c1)S(=O)c1cc([N+](=O)[O-])ccc1N2`, the growth is 102% (inactive).
As for `Clc1ccc2nc(Cl)c3ccccc3c2c1`, the growth is 83.2% (inactive).
Then `CC(=O)Oc1ccc(C23c4ccccc4C2(OC(C)=O)c2cc(OC(C)=O)ccc23)cc1` (configuration not stated), with 48.2% (inactive).
On to `Nc1ccc2c(c1)/C(=N/O)c1cc([N+](=O)[O-])ccc1-2`, for which the growth is 64.6% (inactive).
Take `CN1CCCC1c1cccnc1` (configuration not stated): the growth is 100% (inactive).
For `COc1ccc(-c2cnnn2-c2cc(OC)c3c(c2)OCO3)cc1`, the growth was 17.8% (inactive).
Consider `Cc1nn(-c2ccc(Br)cc2)c2nc3c(nc12)C(=O)C(=O)c1ccccc1-3`, for which the growth is 88.1% (inactive).
Regarding `Cn1cc(-c2csc(-c3cn(C)c4ncccc34)n2)c2cc(Br)cnc21`, the growth was 81.9% (inactive).
Then `OC(Cc1cccnc1)c1ccccc1` (configuration not stated), with 101% (inactive); and `C/C(=N/N=C(N)N)c1ccc(Cl)cc1`, with 86.5% (inactive).
Then `Cc1nn(-c2ccccc2)c2nc3c(nc12)C(=O)CCC3`, with 90.3% (inactive).
`C[n+]1ccc(C#N)c2ccccc21`: the growth is 85.5% (inactive).
On to `CCCCCCCC/C=C/CCCCCCCC1=NC(C)(C)CN1CC(C)O` (configuration not stated), for which the growth is -99.4% (active).
As for `O=C1Nc2ccccc2C12Nc1cc(Cl)ccc1S2` (configuration not stated), the growth is 86.3% (inactive).
As to `CCC(CC)NCCCCCNc1cc(OC)cc2cccnc12`, the growth is 86.3% (inactive).
On to `CCC(CCC(C)C1CCC2C3CC=C4CC(O)CCC4(C)C3CCC12C)C(C)C` (configuration not stated) (tested in a mixture with another compound), for which the growth was 99.1% (inactive).
Then `Cc1nn(-c2ccc(Cl)cc2)c2nc3c(nc12)c(=O)oc1ccccc13`, with 101% (inactive); and `Cc1cc(NC(=O)c2ccc(N)cc2)ccc1N=Nc1ccc2c(O)c(N=Nc3ccc(Cl)c(S(=O)(=O)O)c3)c(S(=O)(=O)O)cc2c1`, with 72.7% (inactive).
Then `CN(C)c1nc(-c2ccco2)n2nc(-c3ccco3)cc2n1`, with 75.8% (inactive); and `C[C@]12C[C@H](O)[C@H]3[C@@H](CCC4=CC(=O)CC[C@@]43C)[C@@H]1CC[C@@H]2C(=O)CO`, with 97.7% (inactive); and `Cn1c(N)c(N=O)c(=O)[nH]c1=O`, with 102% (inactive).
As to `Nc1nc(SCc2ccccc2Cl)c(-c2ccccc2)c(SCc2ccccc2Cl)n1`, the growth is 84.7% (inactive).
As for `O=C(CSCC(=O)N/N=C/c1ccccc1O)N/N=C\c1ccccc1O`, the growth is 12.4% (inactive).
Then `O=C(O)C(=O)O`, with 92.9% (inactive); and `Cc1nn(-c2ccccc2)c2ncc3c(c12)C(=O)N(Cc1ccccc1)C3=O`, with 37.2% (inactive).
With `Cc1ccc(NC(=O)COC(=O)c2ccc(S(=O)(=O)N3CCCCCC3)cc2)cc1`, the growth is 97.1% (inactive).
Then `Cc1ccc2c(c1)C(=O)/C(=C/c1ncc([N+](=O)[O-])n1C)O2`, with -3.36% (active); and `CC1CC(C)/C(=N/NC(N)=O)C(C(O)CC2CCC(=O)NC2=O)C1` (configuration not stated), with 27.3% (inactive).
Regarding `CCC(c1ccccc1)c1noc(CCN(CC)CC)n1` (configuration not stated), the growth is 100% (inactive).
For `O=C1Cc2cc(CCn3cncn3)c(Cl)cc2N1`, the growth is 81% (inactive).
As for `Cc1nn(-c2ccccc2)c2nc(Cl)c(/C=C/C(=O)c3ccccc3)c(-c3ccccc3)c12`, the growth is 96.1% (inactive).
Take `COc1ccc(/C=C2\NC(=S)NC2=O)cc1`: the growth was 112% (inactive).
Then `Cn1cc(-c2csc(-c3c[nH]c4ncccc34)n2)c2cc(F)cnc21`, with 64.3% (inactive); and `O=C1NC(=O)/C(=C\c2ccccc2)C2=C1CCCC2`, with -58.4% (active).
